# In PubChem BioAssay:
# A number with no mark means an inactive call.
# Experiment: ATP-based viability of Huh7 replicon cells – cell-based, CellTiter-Glo luminescence, basal, 48 h, cytotoxicity control for HCV replication inhibitor project, primary screen (AID 1143);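 also: Huh7 hepatoma cells carrying a hepatitis C replication reporter with no stimulus; test concentration not given here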
# Conditions: higher = more signal, called active from +8 up or from −8 down
row,Structure (SMILES),z-score
1,COc1cc(CO)cc(I)c1O[C@H]1C=C(C(=O)NCCO)C[C@@H](N(CC2CCCCC2)C(=O)c2cc3ccccc3oc2=O)[C@@H]1O,-0.0365
2,C=C(CCCC)/C(=C/C[C@@H](OC(=O)c1ccncc1)c1cccc(OCCO)c1)c1cc(C(=O)OC)ccc1OC,-1.36
3,C=CCC(OC(C)=O)[C@@H]1[C@@H](N(Cc2ccc(-c3ccccc3)cc2)C(=O)c2ccc(-c3ccccc3)cc2)c2cc(OCCCO)ccc2N1C(=O)Cc1ccc(OC)cc1 (some centres undefined),-0.178
4,CC(=O)NCCCC[C@@H]1NC(=O)[C@H]2C[C@@H](C(=O)NCCCCCCN(C)C)[C@@H](c3ccc(O)cc3)N2C1=O,-0.0718
5,Cc1ccc(S[C@]2(C(=O)NC(C)C)CC(=O)N(C3Cc4ccccc4C3)[C@@H]2c2ccc(CO)cc2)cc1,-4.65
6,Cc1ccc(N2C(=O)c3ccccc3[C@](C)(C(=O)NCC(C)C)[C@@H]2c2ccc(CO)cc2)nc1,0.985
7,[N-]=[N+]=NCc1ccccc1C[C@]1(C(=O)N2CCCCC2)N=C(c2ccc(OCCCO)cc2)O[C@H]1c1ccccc1CN=[N+]=[N-],-4.48
8,C=C(CCCC)/C(=C/C[C@H](OC(=O)c1ccncc1)c1cccc(OCCO)c1)c1cc(C(=O)OC)ccc1OC,-5.25
9,O=C(CS)NCCCCCCNC(=O)[C@@H]1C[C@@H]2C(=O)N[C@@H](Cc3ccccc3)C(=O)N2[C@@H]1c1ccc(O)cc1,-0.345
10,C=C(CCCC)C(=O)CC[C@@H](OC(=O)c1cccnc1)c1cccc(OCCO)c1,-1.85
11,COc1ccc([C@H]2C[C@H]3C(Br)=C[C@]2(OC)C(=O)[C@]32CO2)cc1,0.147
12,C=C(C(=O)CC[C@H](OC(=O)c1ccccc1-c1ccccc1C(=O)O)c1ccc(CO)o1)C(C)C,0.559
13,C#CCCCON=C1C[C@@H](O)[C@@H](O)[C@@H]2[C@@H]3C(=O)N(Cc4ccc5c(c4)OCO5)C(=O)[C@@H]3CC[C@H]12,0.0582
14,COC(=O)c1ccc(C#CC(NP(=O)(c2ccccc2)c2ccccc2)c2ccccc2)cc1 (centres undefined),-0.351
15,CCOC(=O)C1=CC[C@@H](c2ccc(-c3ccc(OCc4ccccc4)cc3)c(OC)c2)N(S(=O)(=O)c2ccc(C)cc2)[C@H]1c1ccccc1,-2.32
16,CC(c1ccccc1)C(O)C1C=CC2C(=O)N(C)C(=O)C2N1N(c1ccccc1)c1ccccc1 (centres undefined),0.066
17,C=C[C@H](OC)[C@@H](OC(=O)Nc1ccc(SC)cc1)c1ccc(O)c(F)c1,-0.731
18,C=C(CCCC)C(=O)CC[C@@H](OC(C)=O)c1ccccc1OCCO,-3.08
19,CC(=O)NCCCC[C@@H]1NC(=O)[C@H]2C[C@@H](C(=O)NCCCCCCN(C)C)[C@@H](c3cccc(OCCO)c3)N2C1=O,-0.102
20,CCCC=C(CCC)[C@@H](NS(=O)(=O)c1cccc(C(F)(F)F)c1)c1ccc(C(=O)OC)cc1,0.0804
21,O=C(NCc1ccccc1)[C@@]1(Cc2ccccc2)COC(c2ccc(OCCCO)cc2)=N1,-4.7
22,[N-]=[N+]=NCc1ccccc1[C@H]1OC(c2ccc(OCCCO)cc2)=N[C@@]1(Cc1ccccc1N=[N+]=[N-])C(=O)NCc1ccccc1,-3.99
23,NC(=O)NCC#Cc1ccc2c(c1)[C@]1(C(=O)N2)[C@H](C(=O)N2CCCCCCC2)[C@H]2C(=O)O[C@H](c3ccccc3)[C@H](c3ccccc3)N2[C@@H]1c1ccccc1OCCO,-0.481
24,C#CCNC(/C=C/c1ccccc1)CO (centres undefined),0.171
25,O=C1C2C=CC(C(O)C(c3ccccc3)c3ccccc3)N(Nc3ccc([N+](=O)[O-])cc3)C2C(=O)N1c1ccccc1 (centres undefined),-0.664
26,C=C(CCCC)/C(=C/C[C@@H](OC(=O)c1ccncc1)c1ccc(CO)o1)c1cnc2ccccc2c1,-1.47
27,CCc1cccc(NC(=O)O[C@H]2[C@H](OC(=O)Nc3ccccc3)[C@@H](OC(=O)Nc3ccccc3)[C@@H](OC)O[C@@H]2CO)c1,-5.6
28,C=CC[C@]1(C(=O)N2CCCCC2)N=C(c2ccc(OCCCO)cc2)O[C@H]1c1ccccc1N=[N+]=[N-],-3.21
29,C#C[C@H](O[Si](C#Cc1ccccc1)(C(C)C)C(C)C)c1ccccc1,-1.33
